# From PubChem
# Rows were chosen to be rich in hits. Some 1.8% of all compounds tested hit in one or more screens of this group.
# Mcl1-Noxa inh: Mcl-1/Noxa interaction inhibition; Q07820; AID 1022; TR-FRET Mcl-1/Noxa peptide binding, 2 h; inhibition, % at 21.7 µM; 1.5% of 220,000 active;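 active = compounds that cut the protein-peptide binding signal by more than 50% relative to plate controls in a single-dose test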;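 also: His-tagged Mcl-1 with rhodamine Noxa BH3 peptide and terbium anti-His antibody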
# TLR4 MyD88 comp: blocks binding of human TLR4 to MyD88; O00206+Q99836; 0.18% of 200,000 active; HeLa CL3-4 TLR4/MyD88 BLA complementation, FRET ratio; AID 861; inhibition, % at 8.4 µM; in the data active = inhibition above about 25%
# Mcl1 Bid PPI: disrupts binding of human Mcl-1 to Bid peptide; AID 1021; 0.97% of 220,000 active; TR-FRET Mcl-1/Bid-Dy647 peptide binding, 1536-well; Q07820; inhibition, % at 21.7 µM;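 active = compounds that cut the binding signal by more than half at the single screening dose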;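 also: His-tagged Mcl-1 with europium anti-His antibody binding Bid BH3 peptide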
# Bim-Mcl-1: disrupts Bim peptide binding to human Mcl-1 | Bead-based flow cytometry, Bim peptide-Mcl-1 binding | inhibition, % at 10 µM | AID 1009 | 0.1% of 190,000 active | Q07820; in the data active = inhibition above about 40%
# NOD2-RIPK2 inh: blocks binding of human NOD2 to RIPK2 | CHO BLA complementation NOD2-RIPK2, CCF4 ratio | inhibition, % at 4.98 µM | 0.38% of 360,000 active; in the data active = inhibition above about 21%
# Target sequence (O43353 whole entry, looked up): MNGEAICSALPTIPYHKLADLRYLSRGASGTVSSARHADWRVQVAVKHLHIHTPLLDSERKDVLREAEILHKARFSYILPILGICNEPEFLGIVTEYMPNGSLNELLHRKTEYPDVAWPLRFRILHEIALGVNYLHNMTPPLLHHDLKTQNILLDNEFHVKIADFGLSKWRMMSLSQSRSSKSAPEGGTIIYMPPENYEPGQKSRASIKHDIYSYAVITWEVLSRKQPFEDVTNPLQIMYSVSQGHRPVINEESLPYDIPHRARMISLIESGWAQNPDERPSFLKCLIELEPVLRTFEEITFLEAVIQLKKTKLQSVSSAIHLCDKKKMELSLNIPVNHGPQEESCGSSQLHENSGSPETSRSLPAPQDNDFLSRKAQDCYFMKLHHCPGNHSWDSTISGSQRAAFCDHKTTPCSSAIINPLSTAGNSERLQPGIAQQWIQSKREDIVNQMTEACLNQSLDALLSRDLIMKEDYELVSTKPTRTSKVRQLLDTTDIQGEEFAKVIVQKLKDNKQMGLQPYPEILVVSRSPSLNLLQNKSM
# TLR9-MyD88 inh: inhibitors of human TLR9-MyD88 binding | inhibition, % at 4.98 µM | Q9NR96+Q99836 | CHO BLA complementation TLR9-MyD88, CCF4 FRET ratio | 0.21% of 340,000 active;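 active = inhibition above the mean over all tested compounds plus 3 SD, cut at about 21% in these data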
# Hits are given with their value; 0 = inactive; - = no result shown; ! = not confirmed by another sample.
SMILES,Mcl1-Noxa inh,TLR4 MyD88 comp,Mcl1 Bid PPI,Bim-Mcl-1,NOD2-RIPK2 inh,TLR9-MyD88 inh
Cc1cccc2cc(/C=N/NC(=O)c3ccncc3)c(Cl)nc12,0,-,0,-,0,0
COc1ccc2nc(NC(=O)c3cccc(-c4cc5ccccc5oc4=O)c3)sc2c1,54,0,87,0,0,0
Cc1noc(C)c1C(=O)OCC(=O)NCc1ccccc1,-,-,-,-,0,0
C/C(=N/NC(=O)c1cc(-c2cccc([N+](=O)[O-])c2)n[nH]1)c1cccc(O)c1,0,-,0,-,0,0
COc1ccc(NC2c3ncccc3C(=O)N2Cc2cccs2)cc1 (stereo not drawn),0,0,0,0,0,0
CCOc1ccc(OCC)c(NC(=O)CN2CCN(c3ccc(C)cc3C)CC2)c1,0,0,51,0,0,0
O=C(NCCCO)c1ccc2nc(-c3ccco3)c(-c3ccco3)nc2c1,91,0,0,0,0,0
Cc1ccc(-c2nnc(SCC(=O)N/N=C/c3ccc(C)s3)n2-c2ccc(C)cc2)cc1,0,0,97,0,0,0
C#Cc1ccc([C@H]2C=C(C(=O)O)O[C@@H](OCc3ccc(CO)cc3)C2)cc1,0,0,51,0,0,0
CCCCc1nnc2c(N(C)S(=O)(=O)c3ccccc3)nc3ccccc3n12,0,-,55,-,0,0
O=C(CN1C(=O)/C(=C/c2ccc(F)cc2)SC1=S)NC1CCS(=O)(=O)C1 (stereo not drawn),-,-,-,-,0,0
Cc1c(Cl)cccc1NC(=S)NC1CCN(C(C)C)CC1,0,0,0,0,0,0
COc1cc2cc3c(N)c(C(=O)NCc4ccco4)sc3nc2cc1OC,57,0,0,0,0,0
Cc1n[nH]c(=O)c2c(NC(=O)CSc3nncs3)oc(C)c12,-,-,-,-,0,0
CCOC(=O)Nc1ccc2c(c1)N(C(=O)OCCN(C)C)c1ccccc1CC2,0,0,76!,0,0,0
Cc1ccc(S(=O)(=O)/N=C(\CCl)N2CCOCC2)cc1,0,0,67.1,0,0,0
CCOc1ccc(CCNC(=O)COC(=O)c2nc(Cl)ccc2Cl)cc1OCC,-,-,-,-,0,0
COc1cc(-c2nc(-c3ccc4c(c3)-c3ccccc3S4(=O)=O)c(-c3ccccc3)[nH]2)cc(OC)c1O,58,0,0,0,0,0
Cc1ccc(-c2cc(C(=O)NCCCn3ccnc3)c3cc(Br)ccc3n2)o1,76,0,0,0,0,0
O=C(O)c1cc(-c2ccco2)nn1-c1cccc(Cl)c1,69,0,0,0,0,0
N=C1S/C(=C\c2ccco2)C(=O)N1c1ccc2c(c1)OCO2,83.8,0,0,0,0,0
O=[N+]([O-])c1ccc(/C=N/Nc2nc(N3CCCCCC3)nc(N3CCCCCC3)n2)o1,0,0,0,0,0,0
CN(C)c1ccc(NC(=O)CSc2nc(N)c(C(=O)Nc3ccc(N(C)C)cc3)s2)cc1,73,0,0,0,0,0
O=C(Nc1ccc2c(c1)OCO2)c1cnn2c(C(F)(F)F)cc(-c3ccco3)nc12,0,0,0,0,0,0
CCOC(=O)[C@H]1[C@H]2COc3ccc(OC)cc3[C@@H]2N2C(=O)CN(C)C(=O)[C@@]12C,-,-,-,-,0,0
SMILES,Mcl1-Noxa inh,TLR4 MyD88 comp,Mcl1 Bid PPI,Bim-Mcl-1,NOD2-RIPK2 inh,TLR9-MyD88 inh
COc1ccc(Cc2c(O)nc(SC)n(C(C)=O)c2=O)cc1,0,0,0,67,0,0
CN(CCNC(=O)c1ccc(CS(=O)(=O)c2ccc(Br)cc2)o1)CCc1ccccc1,-,-,-,-,0,0
C=C1C(=O)[C@]23C[C@H]1CC[C@H]2[C@]1(C)[C@@H](OC(C)=O)CC[C@@](C)(C(=O)O)[C@H]1C[C@@H]3O,-,-,-,-,0,-
O=C(O)CSc1cc(C(=O)c2cc(F)ccc2O)cn2c(=O)c3c(-c4ccccc4)csc3nc12,104,-,0,-,0,0
Nc1nc2ncccn2c1-c1ccc(F)cc1,-,-,-,-,0,-
Cc1nn(C(=O)CNS(=O)(=O)c2ccccc2)c(C)c1Sc1ccc(Cl)cc1,0,0,0,0,0,0
CC1(C(=O)NNC(=O)C2CCCCC2)CC1(Cl)Cl (stereo not drawn),0,-,99,-,0,0
COc1ccc(C(=O)NNC2=Nc3cccc4cccc2c34)cc1,0,0,0,0,0,0
CCc1ccc2nc(NC(=O)c3ccc(N4C(=O)CCC4=O)cc3)sc2c1,0,-,0,-,0,0
O=c1cc2c(=O)oc3cc(O)c(O)oc3c2c(O)c1O,89,-,0,-,0,0
COc1cccc(CN2CCN(Cc3cc(OC)c(OC)cc3OC)CC2)c1,-,-,-,-,0,0
Cc1cc(C)cc(N=Cc2[nH]c3ccc(Br)c(Cl)c3c2O)c1,52,0,0,0,0,0
Cc1c(C(=O)OCC2CCCO2)[nH]c2c1C(=O)CC(c1ccco1)C2 (stereo not drawn),70,0,0,0,0,0
CCC(=O)OC1(C)C(=O)C=C2C=C(c3ccsc3)OC=C2C1=O (stereo not drawn),68,-,0,-,0,0
Cc1c(C(=O)N2CCNCC2)oc2ccccc12,-,-,-,-,0,0
CC(=O)c1ccc(NC(=O)CSc2ccsc2[N+](=O)[O-])cc1,87,0,0,0,0,0
O=C1C=CC(=O)C(C2=C3C(=O)N(CCc4ccccc4)CC(=O)N3CCC2)=C1,84,0,0,0,-,-
Cc1ccc(-c2nc(Nc3ccc(N4CCOCC4)cc3)c3ccccc3n2)cc1,64,-,0,-,0,-
Cc1cccc(NC(=S)N(C)C)c1C,0,-,0,-,0,0
O=C1c2ccc([N+](=O)[O-])cc2NC(c2ccco2)N1/N=C/c1ccco1 (stereo not drawn),84,-,0,-,0,0
CN1CCc2c(sc(NC(=O)c3ccc(S(=O)(=O)N4CCc5ccccc54)cc3)c2C(N)=O)C1,52,-,0,-,-,-
CCN(CC)CCOC(=O)c1ccc(N/C=C(/C#N)c2nc(-c3ccc4c(c3)OCO4)cs2)cc1,69,-,63,-,0,0
CCCN(C)C1CN(Cc2cn(Cc3ccc(F)cc3)nn2)S(=O)(=O)C1 (stereo not drawn),-,-,-,-,0,-
CCN(CC)C(=O)C1=C(C)N(Cc2ccccc2)C(=O)C(CC(=O)NCc2ccco2)C1 (stereo not drawn),-,-,-,-,0,0
COc1cc(/C=C2\SC(=O)N(c3ccc(Cl)cc3)C2=O)cc([N+](=O)[O-])c1O,76,0,90,0,0,0
SMILES,Mcl1-Noxa inh,TLR4 MyD88 comp,Mcl1 Bid PPI,Bim-Mcl-1,NOD2-RIPK2 inh,TLR9-MyD88 inh
COc1ccc(-c2nnc(-c3cc4c(ccc5ccccc54)oc3=O)o2)cc1,64,0,0,0,0,0
CN1CC=C2C(C#N)=C(N)C(C#N)(C#N)C(c3ccsc3)C2C1 (stereo not drawn),0,0,0,0,0,0
COc1ccc(Cc2nnc(NC(=O)CS(=O)(=O)c3ccccc3)s2)cc1OC,-,-,-,-,0,0
Cc1ccc(NC(=O)CN2CCOCC2)cc1S(=O)(=O)N1CCCCC1,-,-,-,-,0,0
O=C(CN(C(=O)CNC(=O)c1ccco1)c1ccc2c(c1)OCCO2)NC1CCCC1,0,0,0,0,0,0
Cc1ccc(C(=O)NNC(=O)c2ccc3ncccc3c2)cc1,0,0,0,50,0,0
COc1ccc(-c2cc(C(=O)Nc3ccc(S(=O)(=O)Nc4onc(C)c4C)cc3)c3ccccc3n2)cc1,0,-,0,-,0,0
